Rows were chosen to be rich in hits. Some 4.3% of all compounds tested hit in one or more screens of this group.
SMARCA2 act: activators of SMARCA2 function | MG213 cells, MMTV-luciferase reporter, dexamethasone, overnight | activation, % at 9.1 µM | actives 1% (n = 370,000); in the data active = activation above about 7.8%;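 note: 0% = vehicle wells and 100% = reference activator wells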
FGF22 binding: shifts melting point of recombinant human FGF22; recombinant FGF22 thermal shift, SYPRO orange fluorescence; percent of sucrose octasulfate shift, DMSO zero; activity (Tm shift, normalised), % at 9.99 µM; actives 1.5% (n = 340,000); AID 651658;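 active = mean Tm shift, scaled 0 neutral to 100 positive control, at about 1.3% or above, every replicate too, limit read from the data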
Wnt bcat act: activators of Wnt/beta-catenin signaling | Wnt/beta-catenin reporter cell assay, activator, plate reader | AID 743398 | actives 1.2% (n = 300,000) | activation, % at 9.35 µM; in the data active = activation above about 30%, passing the limit was not always enough;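 note: 0% = neutral control wells and 100% = positive control wells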
esBAF inh: SWI/SNF esBAF complex inhibition. reporter increase, % at 12.5 µM. mouse ES cells, Bmi1-luciferase knock-in reporter, 24 h; 100% = twice the neutral-well signal. AID 602393. actives 2% (n = 350,000); in the data active = activation above about 40%;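 note: 0% = median of the plate's neutral control wells and 100% = double that signal; a rise in the Bmi1 reporter signal indicates esBAF inhibition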
AF4-AF9 inh: inhibitors of human MLL-AF4/AF9 interaction; inhibition, % at 10 µM; actives 0.47% (n = 350,000); AlphaScreen, biotin-AF4 peptide binding to FLAG-AF9;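 active = every replicate reaching a set inhibition limit, whatever the replicate mean, cut at about 25% in these data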;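 note: 0% = plate neutral control median and 100% = total signal loss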
Target sequence (P42568 whole entry, looked up): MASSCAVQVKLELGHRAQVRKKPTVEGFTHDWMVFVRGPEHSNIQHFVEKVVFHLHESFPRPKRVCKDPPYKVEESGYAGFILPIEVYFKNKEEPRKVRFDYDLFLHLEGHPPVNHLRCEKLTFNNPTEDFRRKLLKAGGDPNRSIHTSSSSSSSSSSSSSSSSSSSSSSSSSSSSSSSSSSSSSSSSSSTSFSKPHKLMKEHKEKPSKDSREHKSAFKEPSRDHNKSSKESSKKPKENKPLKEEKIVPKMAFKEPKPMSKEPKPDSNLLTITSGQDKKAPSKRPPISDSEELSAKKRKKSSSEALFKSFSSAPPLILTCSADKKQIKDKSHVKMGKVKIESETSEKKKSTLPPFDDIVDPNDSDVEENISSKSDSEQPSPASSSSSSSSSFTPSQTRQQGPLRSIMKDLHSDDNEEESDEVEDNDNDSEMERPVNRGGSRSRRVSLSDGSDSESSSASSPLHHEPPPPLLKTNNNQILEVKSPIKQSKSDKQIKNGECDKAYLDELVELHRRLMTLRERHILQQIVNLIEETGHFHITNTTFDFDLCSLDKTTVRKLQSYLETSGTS
MITF act: activators of MITF-driven TRPM1 promoter activity in SK-MEL-5 cells. AID 588334. actives 0.75% (n = 300,000). activation, % at 12.5 µM. SK-MEL-5 TRPM1-promoter luciferase, 24 h; % of positive control, neutral wells = 0;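 active = mean activation of at least 80% with every replicate also reaching 80%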;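 note: 0% = neutral control wells and 100% = parthenolide positive control wells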
An asterisk follows results filed as active; ? = inconclusive; / = no result shown.

SMILES	SMARCA2 act	FGF22 binding	Wnt bcat act	esBAF inh	AF4-AF9 inh	MITF act
Cc1noc(C)c1S(=O)(=O)Nc1ccc2c(c1)CC(=O)N([C@@H](C)CO)C[C@@H](C)[C@@H](CN(C)S(=O)(=O)c1ccc(Cl)cc1)O2	/	0	/	-4	-2	/
N#Cc1ccsc1NC(=O)c1ccc2ncsc2c1	2	0	18	71*	-2	/
O=C(c1cccnc1)N1CCCCN2[C@H](CO)[C@H](c3ccc(C#Cc4ccccc4)cc3)[C@H]2C1	/	/	/	/	-1	/
O=C(Nc1ccc2ccccc2c1)c1ccc(Cl)cc1Cl	1	0	39*	-17	-3	70
O=C(/C=C/c1cccs1)NCc1cccs1	-1	0	43*	/	/	/
C/C(=N\NC(=O)COc1ccc(C(C)(C)C)cc1)c1ccc(N2CCOCC2)cc1	0	44*	-3	/	2	-6
C=CCC1(CC=C)CCCN1C(=O)C1CCC(=O)N(CCc2ccccc2)C1 (stereo unspecified)	0	0	29	9	1	103*
Cc1ccc2nc(SCc3nc4ccccc4c(=O)[nH]3)[nH]c2c1	8	0	11	51*	-6	35
COc1ccc(-c2cc(C(=O)Nc3ccccc3N3CCOCC3)c3ccccc3n2)cc1OC	5	2.3*	-4	-1	-1	-2
Cc1ccc(C(=O)NNC(=O)Cn2nnc3ccccc32)cc1	0	0	4	9	2	21
Cc1c(NC(=O)c2cc(-c3ccccc3)nc3ccccc23)c(=O)n(-c2ccccc2)n1C	-2	0	-3	-1	1	-8
CCOC(=O)c1ccc(NC(=O)c2ccc(NS(C)(=O)=O)cc2)cc1	-2	/	-2	4	/	19
S=C(NCCc1ccc(Cl)cc1)NC1CC1	5	44*	7	/	1	1
O=C(N[C@H](C(=O)N1CCC[C@H]1C(=O)NC1CCCC1)c1ccccc1)C1CCCC1	-5	0	1	/	/	/
CCc1nc2ccc(C(=O)NCCNC(C)=O)cn2c1N(CC)CCOC	-2	0	-2	-1	46*	/
C[C@@H]1CCCCO[C@@H](CN(C)CC2CC2)[C@H](C)CN([C@H](C)CO)C(=O)c2cc(NC(=O)Nc3ccc4c(c3)OCO4)ccc2O1	/	0	/	0	?	/
O=C(COc1ccc(Br)cc1Cl)NC(=O)Nc1ccc2c(c1)OCCO2	3	0	8	/	-2	16
COc1ccccc1-c1cnc(C(O)c2ccc(C)cc2)[nH]1 (stereo unspecified)	0	0	1	55*	4	/
O=C(COc1ccc(N2C(=O)c3ccccc3C2=O)cc1)c1ccccc1	5	/	-5	/	-2	4
Cc1ccc2[nH]c(=O)c(-c3nc4ccccn4c3NCc3ccco3)cc2c1	6	/	55*	29	/	14
CC=Cc1ccc2n(c1=O)C[C@@H]1[C@@H](CO)[C@H](C(=O)NCCCN3CCOCC3)N(C)[C@H]21 (mixture of isomers)	/	0	/	-6	-20	/
CCOc1cccc(OCCOc2ccccc2[N+](=O)[O-])c1	5	/	/	80*	/	?
COC(=O)C1C(=O)c2c([nH]c(C(=O)OC3CCCCCC3)c2C)CC1C (stereo unspecified)	3	0	16	11	0	87*
Cc1ccsc1C(=O)OCc1nnc(-c2ccccc2)o1	3	0	13	63*	-2	96*
Cc1ccc(S(=O)(=O)N2CCN(C(=O)COC(=O)COc3ccccc3)CC2)cc1	-4	/	-2	4	/	-5
O=C(N/N=C/c1cn(-c2ccccc2)nc1-c1cccnc1)c1ccccc1	4	1	-1	/	6	13
